Assay results published in the supplement of paper PMC6992640.

Test system: UCD52 (cells of a triple-negative basal-like breast cancer xenograft)
Assay: cell viability of combination (% of vehicle); higher = less cytotoxic
Settings: 1 µM; 72 h; partner dose: 10 nM
Description: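 PDX cells were treated for 72 h with each drug at 1 µM plus afatinib (10 nM; 1 µM for WHIM30). Luciferase viability is expressed as percent of vehicle.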

Row | Structure (SMILES) | cell viability of combination
1 | CCCCCCCCCCCCCCCC[N+](C)(C)C.[Br-] [Cetrimonium Bromide (CTAB)] + CN(C)C/C=C/C(=O)Nc1cc2c(Nc3ccc(F)c(Cl)c3)ncnc2cc1O[C@H]1CCOC1 [Afatinib] | 66.1
2 | Cc1cc(C(C#N)c2ccc(Cl)cc2)c(Cl)cc1NC(=O)c1cc(I)cc(I)c1[O-].[Na+] (stereo not given) [Closantel Sodium] + CN(C)C/C=C/C(=O)Nc1cc2c(Nc3ccc(F)c(Cl)c3)ncnc2cc1O[C@H]1CCOC1 [Afatinib] | 72.7
3 | CCCCCCCCCCCC[N+](C)(C)CCOc1ccccc1.[Br-] [Domiphen Bromide] + CN(C)C/C=C/C(=O)Nc1cc2c(Nc3ccc(F)c(Cl)c3)ncnc2cc1O[C@H]1CCOC1 [Afatinib] | 65.3
4 | CCCCCCCCCCCCCCCC[n+]1ccccc1.[Cl-] [Cetylpyridinium Chloride] + CN(C)C/C=C/C(=O)Nc1cc2c(Nc3ccc(F)c(Cl)c3)ncnc2cc1O[C@H]1CCOC1 [Afatinib] | 55.3
5 | Cc1cc(C(C#N)c2ccc(Cl)cc2)c(Cl)cc1NC(=O)c1cc(I)cc(I)c1O (stereo not given) [Closantel] + CN(C)C/C=C/C(=O)Nc1cc2c(Nc3ccc(F)c(Cl)c3)ncnc2cc1O[C@H]1CCOC1 [Afatinib] | 75.8
